Values joined by “and” are separate entries in the source; they are usually repeats but may differ in a detail not shown here. Equal values may be shown once. A structure can be active in one record and inactive in another. Active and inactive are the calls of the source. How the source made its calls: active means hit-call score of the fitted dose curve at least 0.9, where 1 is the maximum; inactive means score below 0.9.
Tests used:
[1] = ATG_CRE_CIS: Attagene CIS-FACTORIAL HepG2 Assay for human cAMP Responsive Element (CRE) binding protein 3 (AID 2282926); details: HepG2 CRE cis-reporter, Attagene multiplexed mRNA; actives raise or lower the signal
How it was run: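 Liver-derived HepG2, transfected with a CRE-containing reporter panel, exposed 24 h; transcript levels sized and quantified by capillary electrophoresis of labelled amplicons; signal changes either way referenced to vehicle.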

[2] = molecular target: CCAAT/enhancer-binding protein beta (Homo sapiens) (UniProt P17676); test: ATG_C_EBP_CIS: Attagene CIS-FACTORIAL HepG2 Assay for human CCAAT/Enhancer Binding Protein (C/EBP) beta (AID 2282927); details: HepG2 Attagene cis-factorial transcription factor reporter; actives raise or lower the signal
Sequence of CCAAT/enhancer-binding protein beta (Homo sapiens) (P17676 whole entry, looked up): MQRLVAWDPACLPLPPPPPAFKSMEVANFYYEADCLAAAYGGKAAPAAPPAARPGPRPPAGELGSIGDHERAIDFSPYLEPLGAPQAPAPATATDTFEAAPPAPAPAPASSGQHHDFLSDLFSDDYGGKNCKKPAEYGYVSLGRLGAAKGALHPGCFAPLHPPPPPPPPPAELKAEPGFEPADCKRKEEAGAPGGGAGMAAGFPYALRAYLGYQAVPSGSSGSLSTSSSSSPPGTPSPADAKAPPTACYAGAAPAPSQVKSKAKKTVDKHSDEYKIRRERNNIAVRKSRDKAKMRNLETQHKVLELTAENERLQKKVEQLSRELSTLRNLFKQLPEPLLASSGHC
How it was run: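 RT-PCR/capillary electrophoresis fluorescence of reporter mRNA, 24 h post-dose, in HepG2 cells carrying transfected cis-promoter reporter units. Bidirectional curve fitting against DMSO baseline captures gain or loss of signal.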

[3] = ATG_CMV_CIS: Attagene CIS-FACTORIAL HepG2 Assay for human CMV (Internal Marker) (AID 2282928); details: HepG2 CMV promoter reporter, transcription factor profiling; actives raise or lower the signal;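 further: endpoint acts as a background internal control marker rather than a target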
How it was run: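 Fluorescence intensity of RT-PCR-derived reporter fragments, resolved by capillary electrophoresis, gives the signal. HepG2 liver cells bearing transfected cis-element reporters were treated 24 h; activity in either direction was fit relative to DMSO-treated controls.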

[4] = ATG_DR4_LXR_CIS: Attagene CIS-FACTORIAL HepG2 Assay for human Liver X Receptor (LXR), DR4 submotif (AID 2282929); details: HepG2 Attagene DR4 cis-reporter, mRNA transcription; actives raise or lower the signal
How it was run: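 The endpoint is DR4-element-driven reporter transcripts after 24 h chemical exposure of transfected HepG2 cells. These were measured via RT-PCR and capillary electrophoresis, and gain or loss of signal was fitted relative to DMSO controls.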

[5] = molecular target: Aryl hydrocarbon receptor (Homo sapiens) (UniProt P35869); test: ATG_Ahr_CIS: Attagene CIS-FACTORIAL HepG2 Assay for human Aryl Hydrocarbon Receptor (Ahr) (AID 2282930); details: HepG2 AhR cis-factorial reporter transcription; actives raise or lower the signal
Sequence of Aryl hydrocarbon receptor (Homo sapiens) (P35869 whole entry, looked up): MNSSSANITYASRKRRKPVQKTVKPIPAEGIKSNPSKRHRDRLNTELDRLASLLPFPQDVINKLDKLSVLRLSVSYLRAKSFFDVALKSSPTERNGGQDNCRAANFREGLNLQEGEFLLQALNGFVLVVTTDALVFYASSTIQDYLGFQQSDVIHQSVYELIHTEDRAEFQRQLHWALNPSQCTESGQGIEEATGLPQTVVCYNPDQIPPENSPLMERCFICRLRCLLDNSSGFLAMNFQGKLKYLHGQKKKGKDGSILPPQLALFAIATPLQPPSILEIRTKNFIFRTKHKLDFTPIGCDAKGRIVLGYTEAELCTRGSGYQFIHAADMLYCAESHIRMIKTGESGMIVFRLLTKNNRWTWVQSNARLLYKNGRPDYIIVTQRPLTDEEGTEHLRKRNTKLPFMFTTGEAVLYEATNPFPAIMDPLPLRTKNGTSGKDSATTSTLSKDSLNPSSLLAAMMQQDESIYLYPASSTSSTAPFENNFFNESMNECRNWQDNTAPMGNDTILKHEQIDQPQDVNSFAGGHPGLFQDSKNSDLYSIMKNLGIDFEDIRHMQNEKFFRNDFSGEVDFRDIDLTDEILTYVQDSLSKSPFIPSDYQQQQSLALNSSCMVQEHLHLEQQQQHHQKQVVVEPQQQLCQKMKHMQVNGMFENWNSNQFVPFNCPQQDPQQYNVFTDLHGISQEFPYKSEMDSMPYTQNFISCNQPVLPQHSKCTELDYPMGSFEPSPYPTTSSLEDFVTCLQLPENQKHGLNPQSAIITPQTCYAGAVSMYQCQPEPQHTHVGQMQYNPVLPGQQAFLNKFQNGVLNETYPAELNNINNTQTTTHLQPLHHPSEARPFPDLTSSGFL
How it was run: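 HepG2 cells transiently transfected with cis-element-driven multiplexed reporter transcription units; endogenous transcription factor activity measured as reporter mRNA 24 h after dosing. RT-PCR, 6-FAM labelling, HpaI digestion, capillary electrophoresis; bidirectional fitting versus DMSO baseline.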

[6] = ATG_AP_1_CIS: Attagene CIS-FACTORIAL HepG2 Assay for human Activator Protein 1 (AP-1) (AID 2282931); details: HepG2 Attagene cis-factorial AP-1 reporter mRNA; actives raise or lower the signal
How it was run: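 Readout is reporter transcript level from endogenous transcription factor activity, quantified by RT-PCR with fluorescent primer extension and capillary electrophoresis. Transiently transfected HepG2 cells, 24 h exposure. Curves fitted both directions versus DMSO.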

[7] = ATG_AP_2_CIS: Attagene CIS-FACTORIAL HepG2 Assay for human Activator Protein 2 (AP-2) (AID 2282932); details: HepG2 AP-2 cis-reporter, Attagene transcription factor profiling; actives raise or lower the signal
How it was run: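 Assay in transfected HepG2 with promoter-regulated reporters, 24 h incubation after dosing. Signal is reporter mRNA fluorescence (RT-PCR, capillary electrophoresis), analysed for both increases and decreases relative to DMSO controls.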

[8] = ATG_BRE_CIS: Attagene CIS-FACTORIAL HepG2 Assay for human Bone Morphogenetic Protein (BMP) Response Element (BRE) (AID 2282933); details: HepG2 BMP response element reporter, Attagene transcription factor profiling; actives raise or lower the signal
How it was run: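 Multiplexed cis-reporter assay, HepG2, 24 h exposure. mRNA from reporter units quantified via RT-PCR/CE; DMSO baseline; bidirectional curve fit.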

[9] = APR_HepG2_NuclearSize_72hr: Apredica 72-hour HepG2 Assay for Nuclear Size (AID 2282925); details: high-content imaging, actives raise or lower the signal
How it was run: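 Compounds (0.39–200 uM, final DMSO 0.5%) were applied to HepG2 for 72 hr. Cells were then formaldehyde-fixed, permeabilized and labelled with Hoechst 33342. Nuclear diameter was quantified from six images per well.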

Measured: AC50

CCC(=O)OC/C=C(\C)CCC=C(C)C
not listed: [8] | [9]
inactive: all other assays above

NC(=O)c1cnccn1
not listed: [9]
inactive: all other assays above

CC(C)OB(OC(C)C)OC(C)C
not listed: [9]
inactive: all other assays above

CCNC(=S)NCC
not listed: [8] | [9]
inactive: all other assays above

C[C@]12CC[C@@H]3c4ccc(O)cc4CC[C@H]3[C@@H]1CC[C@@H]2O
active: [3] 19.5 µM [middle of 4 runs] | [5] 27.7 µM and 62.5 µM | [7] 65.8 µM
inactive: [9] | [1] | [3] | [4] | [5] | [7] | [8]

O=S(=O)(O)c1cc(S(=O)(=O)O)c2c(N=Nc3ccccc3)c(O)ccc2c1
not listed: [9]
inactive: all other assays above

NC(N)=S
not listed: [9]
inactive: all other assays above

O=c1cc[nH]cc1
not listed: [9]
inactive: all other assays above

CCOCC(C)O (configuration not stated)
not listed: [9]
inactive: all other assays above

CC(C)N(c1ccccc1)C(C)C
not listed: [9]
inactive: all other assays above

CC(C)(O)C(=O)c1ccc(OCCO)cc1
not listed: [9]
inactive: all other assays above

Cc1cccc(C)c1
not listed: [9]
inactive: all other assays above

CCCOC(=O)CC
not listed: [9]
inactive: all other assays above

C=CCOCC(O)CO (configuration not stated)
active: [2] 100 µM
not listed: [9]
inactive: all other assays above

C=CC(C)CCCC(C)(C)O (configuration not stated)
not listed: [9]
inactive: all other assays above

CC(=O)OC(C)(C)C
not listed: [9]
inactive: all other assays above

CN(C)c1ccc(C=O)cc1
not listed: [9]
inactive: all other assays above

CCOC(=O)CCCCCCCCC(=O)OCC
not listed: [9]
inactive: all other assays above

CCCCCCCCCCOC(=O)c1ccccc1C(=O)OCCCCCCCC
not listed: [9]
inactive: all other assays above

CC1=C(C=O)C(C)(C)CCC1
not listed: [9]
inactive: all other assays above

CCCCN(CCO)CCO
not listed: [9]
inactive: all other assays above

CC(O)CNCC(C)O (configuration not stated)
not listed: [9]
inactive: all other assays above

c1coc(CNc2ncnc3nc[nH]c23)c1
not listed: [9]
inactive: all other assays above

CC(O)COCC(C)O (configuration not stated)
not listed: [9]
inactive: all other assays above

CC(C)N1C(=O)c2ccccc2C1=O
not listed: [9]
inactive: all other assays above

[Cl][Dy]([Cl])[Cl]
not listed: [9]
inactive: all other assays above

O=C1CCCCCCCCCCCC(=O)OCCO1
not listed: [9]
inactive: all other assays above

C=C(C)C(=O)OCCOCCOC(=O)C(=C)C
not listed: [9]
inactive: all other assays above

Brc1cc(Br)cc(Br)c1
not listed: [9]
inactive: all other assays above
